Data published in PubChem BioAssay AID1851 (National Center for Advancing Translational Sciences (NCATS), 2009).
Several values for one entry are separate records, joined by “and”; a condition that tells them apart may be missing. Identical values can stand only once. The campaign covered roughly 16,000 compounds. About 5,800 (36%) were called active. Not shown: some 23% with an inconclusive outcome. Calls follow the shape of the dose curve; as a rule, active = well fitted curve in the direction sought with a large enough effect; inconclusive = small, poorly fitted or top-dose-only effect, or effect the other way; inactive = no such curve, though single readings can be large or run the other way. The list shows a part of the results.

These compounds were tested against Cytochrome P450 2C19 (Homo sapiens) (UniProt P33261) (assay: Cytochrome panel assay with activity outcomes). Details: recombinant CYP, pro-luciferin dealkylation, luminescence, p450-cyp2c19; series mostly up to 57.1 µM.
Sequence of Cytochrome P450 2C19 (Homo sapiens) (P33261 whole entry, looked up): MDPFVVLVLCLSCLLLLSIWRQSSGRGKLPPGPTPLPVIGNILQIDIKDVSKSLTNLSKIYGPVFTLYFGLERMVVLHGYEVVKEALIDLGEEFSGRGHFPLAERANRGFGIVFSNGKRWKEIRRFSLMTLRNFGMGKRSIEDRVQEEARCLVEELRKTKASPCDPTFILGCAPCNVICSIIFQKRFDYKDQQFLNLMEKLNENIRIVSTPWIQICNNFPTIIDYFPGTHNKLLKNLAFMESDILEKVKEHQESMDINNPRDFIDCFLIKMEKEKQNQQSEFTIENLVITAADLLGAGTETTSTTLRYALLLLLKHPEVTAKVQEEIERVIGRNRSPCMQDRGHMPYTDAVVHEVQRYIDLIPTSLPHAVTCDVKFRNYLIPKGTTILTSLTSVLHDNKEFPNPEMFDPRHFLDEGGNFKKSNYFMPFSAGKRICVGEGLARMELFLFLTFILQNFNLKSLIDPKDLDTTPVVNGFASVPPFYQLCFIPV
% is scaled to controls: 0 for no effect and ±100 for the full control effect.

| Compound | AC50 | activity, negative = inhibition |
| --- | --- | --- |
| O=C(c1cnccn1)N1CCC[C@@]2(CCN(c3ncccn3)C2)C1 | inactive | – |
| COc1ccc(-c2cc(C(F)(F)F)nc(N3CCOCC3)n2)cc1OC | 2.24 µM (active) | – |
| O=S1(=O)[C@H]([C@H]2CC3c4ccccc4C2c2ccccc23)[C@@H](N2CCCCC2)[C@@H]1c1ccccc1 | 2.51 µM (active) | – |
| CN1CCc2c(c3ccccc3n2C)C1 | inactive | – |
| C=CCN=C(NC#N)SCc1ccccc1 | 14.1 µM (active) | – |
| CC(=O)NCCNc1ncnc2ccc(-c3ccc4c(c3)OCO4)cc12 | 6.31 µM (active) | – |
| CCCn1nnc(NC(=O)c2ccc(-c3cccc(Cl)c3)o2)n1 | 20 µM (active) | – |
| CCOC(=O)C1=C(c2ccccc2)OC(N)=C(C#N)C1c1ccc(Cl)s1 (configuration not stated) | 0.398 µM (active) | – |
| COc1ccccc1-c1c(C(F)(F)F)oc2cc(OC(=O)c3cccc([N+](=O)[O-])c3C)ccc2c1=O | 0.631 µM (active) | – |
| COc1cc(C(=O)N2CCN(C(=O)c3ccccc3)CC2)cc(OC)c1OC | inactive | – |
| COc1ccccc1-c1cncnc1NCc1cccnc1 | 3.16 µM (active) | – |
| COc1ccccc1CN1CCCC2(CCN(C(=O)c3csnn3)CC2)C1 | inactive | – |
| CCCCCC/C(C)=C1/SC(=S)NC1=O | 3.55 µM (active) | – |
| CC(CCc1ccccc1)NC(=O)C(=O)NCCO (configuration not stated) | 31.6 µM (active) | – |
| Nc1nc2ncc(CNc3ccc(C(=O)N[C@@H](CCC(=O)O)C(=O)O)cc3)nc2c(=O)[nH]1 | inactive | – |
| O=C(O)/C=C\c1ccc(O)c(O)c1 | inactive | – |
| CCOC(=O)C(=CNCC(=O)O)C(=O)OCC | inactive | – |
| CC(NC(=O)c1ccccc1)c1nc2ccccc2n1Cc1ccccc1F (configuration not stated) | 8.91 µM (active) | – |
| CCN1C(=O)[C@H]2[C@H]3[C@H](O)[C@H](O)C/C(=N/OCC(C)C)[C@@H]3CC[C@@H]2C1=O | – | -7.39% [at 11.4 µM] (inactive) |

| Compound | AC50 | activity, negative = inhibition |
| --- | --- | --- |
| COc1ccc(C(=O)N2CCC3(CC2)CN(C(=O)Nc2cccc(C#N)c2)C3)cc1 | inactive | – |
| COc1ccc(C(=O)N2CCC3(CCN(C(=O)Nc4cccc(F)c4)CC3)CC2)cc1 | inactive | – |
| O=c1[nH][nH]c(C(F)(F)F)c1C=Nc1ccccc1Cl | inactive | – |
| CCN(CC)S(=O)(=O)c1ccc2c3c(cccc13)C(=O)S2 | 1 µM (active) | – |
| CO[C@H]1COC(=O)C/C=C\[C@H](C)[C@@H](NS(=O)(=O)c2ccc(C)cc2)COC(=O)C/C=C\[C@@H]1C | – | 1.28% [at 11.4 µM] (inactive) and 16.7% [at 11.4 µM] (inactive) |
| COc1ccc(C(=O)c2ccccc2)cc1Br | 8.91 µM (active) | – |
| C[n+]1ccccc1/C=N\O | inactive | – |
| CN1CCN(CCCNC(=O)c2ccc(CSCc3cccc(Cl)c3)o2)CC1 | inactive | – |
| Cc1c(N(C)C)c(=O)n(-c2ccccc2)n1C | – | -8.86% [at 25.6 µM] (inactive) |
| Cc1cnc(CNc2cc(-c3ccccc3C)ncn2)cn1 | inactive | – |
| COCC(=O)N1CCC2(CC1)CCN(C(c1ccccc1)c1ccccc1)CC2 | inactive | – |
| O=C(O)COC(=O)Cc1ccccc1Nc1c(Cl)cccc1Cl | – | 22.1% [at 25.6 µM] (inactive) |
| CCC[C@@H]1O[C@@H]2C[C@@H]3[C@H]4CCC5=CC(=O)C=C[C@@]5(C)[C@H]4[C@H](O)C[C@@]3(C)[C@@]2(C(=O)CO)O1 | inactive | – |
| CC(=O)c1cn(CC(=O)Nc2c(C)cccc2C)c2ccccc12 | 7.08 µM (active) | – |
| CCOc1c(OC(C)=O)ccc(/C=C/c2ccc3cccc(OC(C)=O)c3n2)c1[N+](=O)[O-] | 10 µM (active) | – |
| CC(C)(CO)N1CCN(C(=S)Nc2ccccc2)CC1 | – | 4.38% [at 11.4 µM] (inactive) |
| C=CCn1c(Cc2ccc(OC)cc2)nnc1SCC(=O)c1cccc([N+](=O)[O-])c1 | 14.1 µM (active) | – |
| CSc1cccc(NC(=O)Nc2ccc(Cl)cc2)c1 | 2 µM (active) | – |
| Cc1cnc(CNc2ccnc(-c3ccoc3)n2)cn1 | inactive | – |

| Compound | AC50 | activity, negative = inhibition |
| --- | --- | --- |
| O=c1c(-c2ccc(Cl)cc2)nc2cnc(N3CCOCC3)nc2n1C1CC1 | inactive | – |
| CC(C)=CCC1=C(OCC(=O)O)C(=O)c2ccccc2C1=O | 1.26 µM (active) | – |
| Cc1sc(NC(=O)C2CCCCC2C(=O)O)c(C(N)=O)c1C (configuration not stated) | inactive | – |
| Cc1ccc(S(=O)(=O)Nc2ccccc2C=O)cc1 | 5.01 µM (active) | – |
| CC(=O)Nc1c(I)c(C(=O)N[C@H]2[C@@H](O)[C@H](O)[C@H](CO)O[C@@H]2O)c(I)c(N(C)C(C)=O)c1I | inactive | – |
| C/C(CC(=O)Nc1cc(C)ccn1)=N\NC(=O)COc1cccc(C)c1 | 25.1 µM (active) | – |
| Cn1c(=O)c2[nH]c(CCCc3ccc([N+](=O)[O-])cc3)nc2n(C)c1=O | – | 6.48% [at 11.4 µM] (inactive) |
| c1ccc2c(c1)ncn2-c1ncnc2sc3c(c12)CCCC3 | 8.91 µM (active) | – |
| Cc1nc(Oc2ccc(Cl)cc2)c2oc3ccccc3c2n1 | 2 µM (active) | – |
| COC(=O)[C@H](N)Cc1ccc(Cl)cc1 | inactive | – |
| COc1cc(C2C(C#N)=C(N)N(Nc3ccccc3)C3=C2C(=O)CC(C)(C)C3)ccc1OCc1cccc(F)c1 (configuration not stated) | 7.08 µM (active) | – |
| CNc1nc(-c2cccc(C#N)c2)nc2ccccc12 | 7.94 µM (active) | – |
| Cc1cc(C)nc(SCCc2cccc[n+]2C)n1 | – | 66.4% [at 11.4 µM] (inactive) |
| O=C1C(Cc2ccccc2)SC(=Nc2ccccc2)N1c1ccccc1 (configuration not stated) | 3.16 µM (active) | – |
| COC(=O)[C@@H]1C[C@H]1[C@@H](NC(=O)Oc1ccc(F)cc1)c1ccccc1 | 10 µM (active) | – |
| COCCn1c(=O)c(-c2cn(C)c3ccccc23)nc2cnc(Oc3cccc(Cl)c3)nc21 | inactive | – |
| COc1ccc(CNc2nc(-c3c(C)noc3C)nc3ccccc23)c(OC)c1 | 3.16 µM (active) | – |
| Cc1ccc(-n2c(C)cc(C(=S)N3CCOCC3)c2C)cc1C | 0.891 µM (active) | – |
| c1nc(NC2CCNCC2)c2cc(-c3ccc4c(c3)OCO4)ccc2n1 | inactive | – |
